Measurements as given in ChEMBL document CHEMBL3988442, “University of Dundee, Small-Polar-MMV Screening Library” (2021).

Legend:
[1] = target: T1, Aspartate--tRNA(Asp/Asn) ligase (Mycobacterium tuberculosis (strain ATCC 25618 / H37Rv)) (UniProt P9WFW3); assay: Assay for Asp RNA synthetase-1 from Mycobacterium tuberculosis; assay type: functional; design: scale not given: direction of the effect not stated beside the values; settings: 30 µM; also: in the data most compounds retested in dose-response had high values
T1 sequence (whole entry): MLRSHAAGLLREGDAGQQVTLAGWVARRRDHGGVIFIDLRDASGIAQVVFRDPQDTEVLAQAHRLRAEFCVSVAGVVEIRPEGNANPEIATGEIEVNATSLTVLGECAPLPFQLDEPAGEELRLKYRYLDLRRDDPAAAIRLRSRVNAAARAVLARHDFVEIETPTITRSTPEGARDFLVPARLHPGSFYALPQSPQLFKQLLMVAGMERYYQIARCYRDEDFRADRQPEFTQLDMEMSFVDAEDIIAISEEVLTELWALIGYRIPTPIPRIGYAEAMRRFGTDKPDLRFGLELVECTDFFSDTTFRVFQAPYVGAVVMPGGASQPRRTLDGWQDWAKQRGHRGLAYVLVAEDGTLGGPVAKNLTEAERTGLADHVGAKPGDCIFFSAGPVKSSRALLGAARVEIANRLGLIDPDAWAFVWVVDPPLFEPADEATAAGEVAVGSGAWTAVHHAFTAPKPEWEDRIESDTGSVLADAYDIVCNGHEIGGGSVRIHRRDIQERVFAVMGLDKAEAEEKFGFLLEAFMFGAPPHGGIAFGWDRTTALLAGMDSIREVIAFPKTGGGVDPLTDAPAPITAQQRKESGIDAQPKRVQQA

[2] = target: Shiga toxin 2 (Escherichia coli O157:H7) (UniProt P09385+P09386); assay: E. coli 0.157:H7 Shiga Toxin SOP - stx2 screening assay; assay type: functional; design: scale not given: direction of the effect not stated beside the values; settings: 30 µM

| SMILES | Percent Effect [1] [%] | Percent Effect [2] [%] |
| --- | --- | --- |
| COc1cc(CNc2cnn(C)c2)cc2c1OCCO2 | -1.79 | 7.95 |
| Cc1nc(CN2CCC3(CCN(c4ncc(F)cn4)C3)C2=O)cs1 (stereo not given) | 7.33 | -9.92 |
| Cn1ccc(CN2CCC(CCc3ccc(O)cc3)CC2)cc1=O | -1.67 | -46.5 |
| CCNC(=O)N1CCC2(C1)c1ccccc1S(=O)(=O)N2CCC(C)C (stereo not given) | -0.553 | -1.22 |
| O=C(NCCNc1ncccn1)C1CCN(C(=O)C2CC2)CC1 | 1.89 | 14.1 |
| CN1N=C(C(=O)NCc2ccc3c(c2)CCCN3C)CCC1=O | -4.96 | -42.9 |
| Cc1cc(C)n(C2CN(CC(O)c3ccc4c(c3)OCO4)C2)n1 (stereo not given) | -5.92 | 7.61 |
| CC(C)[C@H](NC(=O)NC1CCS(=O)(=O)C1)C(=O)NCc1ccccc1Cl (stereo not given in full) | 0.145 | -30 |
| COc1cccc2c1OCC(C(=O)N1CCN(S(C)(=O)=O)CC1)C2 (stereo not given) | -3.14 | 14.3 |
| Cc1nc(C)n(C2CCCN(C(=O)CCCOc3ccccc3)C2)n1 (stereo not given) | -1.97 | 3.84 |
| CC1CN(CC2CCCCC2)CCN1c1ccc2nncn2n1 (stereo not given) | -1.32 | -96.5 |
| CC(C)CN1C[C@@H]2CN(C(=O)[C@H]3CCCO3)C[C@@H]2C1=O | 1.02 | -18.1 |
| Cc1ccc(C)c(CNC(=O)NC(C)(C(=O)O)c2ccco2)c1 (stereo not given) | 4.16 | 17 |
| CCOc1cc(C)nc(N2CCN(C(=O)c3ccnn3C)CC2)n1 | -2.8 | 2.54 |
| CCC(NC(=O)c1ccco1)c1ccccc1OCC(=O)N1CCCC1 (stereo not given) | 0.611 | -10.6 |
| O=C(c1cccc(CN2CCCC2)c1)N1CCCC(n2cncn2)C1 (stereo not given) | 11.7 | 14 |
| COc1ccccc1N1CCC(CNCc2cccc(OC)c2OC)C1 (stereo not given) | 10.8 | -7.96 |
| Cn1cnc(S(=O)(=O)N2CCCC2)c1Cl | -1.03 | -7.1 |
| Cc1cc(CN2CCC(CNC(=O)c3nccc4ccccc34)C2)[nH]n1 (stereo not given) | 8.37 | -22.4 |
| CC(=O)Nc1nc(C(=O)N2CCCC2c2noc(C)n2)cs1 (stereo not given) | 0.425 | -22.5 |
| CCc1nc(CN2CCCC(NCc3cnn(C(C)(C)C)c3)C2)no1 (stereo not given) | -3.23 | 2.93 |
| Cc1nc(COCc2cnc3n2CCN(CC2CCC2)C3C)cs1 (stereo not given) | -6 | -3.62 |
| O=C(CSc1ccc(F)c(F)c1)NS(=O)(=O)c1ccc2c(c1)OCCO2 | 3.35 | 10.6 |
| Cc1cnn(CC2CCN(CC(O)COc3ccc(F)cc3)CC2)c1 (stereo not given) | 1.99 | -53 |
| Cc1noc(C)c1CN1C[C@@H]2COC[C@H](C(=O)N3CCCCO3)[C@@H]2C1 | 4.46 | 5.31 |

| SMILES | Percent Effect [1] [%] | Percent Effect [2] [%] |
| --- | --- | --- |
| Cc1nc(C)n(CC2CN(Cc3cccc(C(N)=O)c3)CCO2)n1 (stereo not given) | 4.41 | -4.3 |
| O=C(c1ccoc1)N1CC[C@@H]2O[C@H](COCc3ccccn3)CC[C@@H]21 | 1.36 | -5.78 |
| O=C(c1cccnc1N1CCOCC1)N1CCCC1Cn1cccn1 (stereo not given) | -2.94 | 31.6 |
| CO[C@H]1CN(C(=O)c2ccc3oc(C)cc3c2)CC[C@@]12CCCO2 | 1.12 | 7.39 |
| CN(CCc1ccccn1)S(=O)(=O)N1CCCC1c1ccco1 (stereo not given) | 2.3 | 32.1 |
| CCn1c(N)nc2cc(C(=O)NCCc3sccc3C)cnc21 | 2.47 | -89 |
| Cc1nc(NC(=O)CN2CCc3c(nc(C(C)C)n3C)C2)sc1C | -4.32 | 5.46 |
| CCc1noc(C(C)N2CCN(Cc3ncc(C(C)(C)C)o3)CC2)n1 (stereo not given) | -1.28 | 23.4 |
| O=C(NCCCn1cccn1)C1(c2ccc(Br)cc2)CC1 | 0.575 | 8.42 |
| COc1ccc(C(=O)N2CCCCC2Cn2cccn2)c(F)c1 (stereo not given) | 3.52 | -7.04 |
| Cn1cc(C2CCCN2C(=O)c2ccc(Br)o2)cn1 (stereo not given) | -1.8 | 28.5 |
| CCOC(=O)NC(CNC(=O)c1ccccn1)CC(C)C (stereo not given) | -2.16 | -4.01 |
| O=C(NCC1CCOC1)c1csc(-c2ccco2)n1 (stereo not given) | 2.85 | -11.7 |
| Cc1oc(C)c(C(=O)NCc2cccc(NC(=O)CN(C)C)c2)c1C | -5.4 | -39.7 |
| O=C1C(NCc2nnc3n2CCCC3)CCN1c1ccccc1 (stereo not given) | -1.97 | -28.4 |
| COc1cc(C)nc(N2CCN(C(=O)CCc3nccs3)CC2)n1 | 2.87 | -3.5 |
| CCCc1noc(CN2CCCC2c2ccsc2)n1 (stereo not given) | -3.91 | 0.761 |
| CSCC(=O)N1CCC2(CC1)c1ccccc1CC2O (stereo not given) | 0.357 | -32.5 |
| CCCS(=O)(=O)NC(C)C(=O)NCc1ccc(N2CCCC2)nc1 (stereo not given) | 2.42 | 7.72 |
| O=C(C1=CCCC1)N1C[C@@H]2COC[C@]2(COc2cccnc2)C1 | -3.68 | 1.76 |
| CN(C)C(=O)CNC(=O)Nc1cccc(Cl)c1SC(F)F | 4.9 | -5.26 |
| Cc1ccc(Cl)cc1N1CCC(CNC(=O)CC(F)(F)F)C1 (stereo not given) | -1.19 | -45.5 |
| CC(C)CN1CCC(C(=O)Nc2cc(C(F)(F)F)c[nH]c2=O)CC1 | -2.61 | -33.9 |
| CCN(CCNC(=O)c1ccccc1Br)C1CC1 | -1.24 | 9.65 |
| Cn1cc2c(n1)C(CNC(=O)Cc1ccsc1)OCC2 (stereo not given) | -0.539 | -23.6 |
